Assay results taken from PubChem BioAssay (NCI).
This is part of a sample that, as a whole, favours compounds with a hit. Of some 79,000 tested, about 15% had one in any assay. Unmarked numbers belong to inactive results. Calls of active or inactive are those of the source. No stated cut-off is given here; in the data, active means growth inhibition above about 70%; inactive means the rest.

Assays:
[1] = NCI Yeast Anticancer Drug Screen. Data for the rad50 strain (AID 155);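 further: 0% = growth of vehicle-only cultures of the same strain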; settings: S. cerevisiae rad50 strain growth inhibition, active compounds read high
Outline: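 Growth of the mutant yeast was measured after compound exposure and referenced to vehicle-treated cultures.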

[2] = NCI Yeast Anticancer Drug Screen. Data for the mec2-1 strain (AID 157); settings: S. cerevisiae mec2-1 strain, active compounds read high
Outline: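 Growth inhibition is read against vehicle-treated controls after compound exposure of the mec2-1 yeast strain, which is defective in DNA damage repair or cell cycle control.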

[3] = NCI Yeast Anticancer Drug Screen. Data for the sgs1 mgt1 strain (AID 161);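 further: 0% = growth of cultures given vehicle only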; settings: S. cerevisiae sgs1 mgt1 strain, active compounds read high
Outline: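 Growth of a repair-deficient yeast mutant was monitored after compound treatment and expressed as inhibition relative to vehicle-treated cultures.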

[4] = NCI Yeast Anticancer Drug Screen. Data for the cln2 rad14 strain (AID 165);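 further: 0% = growth equal to vehicle treated cultures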; settings: S. cerevisiae cln2 rad14 strain, active compounds read high
Outline: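 Growth inhibition, relative to vehicle-treated controls, is the read-out. The test organism is a yeast strain with defined genetic alterations, cln2 rad14.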

[5] = NCI Yeast Anticancer Drug Screen. Data for the bub3 strain (AID 167); settings: S. cerevisiae bub3 mutant strain, active compounds read high
Outline: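 Whole-cell yeast assay. The mutant strain was incubated with compounds, and growth inhibition was determined by comparison with vehicle-treated cells.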

[6] = NCI Yeast Anticancer Drug Screen. Data for the mlh1 rad18 strain (AID 175); settings: S. cerevisiae mlh1 rad18 strain growth inhibition, active compounds read high
Outline: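 Cells of a genetically altered yeast strain, deficient in DNA damage repair, were treated with compound. Their growth was then compared with that of vehicle-treated cultures to give inhibition.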

[7] = at 5.0 µM (retest, dose inferred, filed as 0.5)
[8] = at 50.0 µM (retest, dose inferred, filed as 5.0)

SMILES	growth inhibition [1, 7]	growth inhibition [1, 8]	growth inhibition ([1]; at 50.0 µM)	growth inhibition [2, 7]	growth inhibition [2, 8]	growth inhibition ([2]; at 50.0 µM)	growth inhibition [3, 7]	growth inhibition [3, 8]	growth inhibition ([3]; at 50.0 µM)	growth inhibition [4, 7]	growth inhibition [4, 8]	growth inhibition ([4]; at 50.0 µM)	growth inhibition [5, 7]	growth inhibition [5, 8]	growth inhibition ([5]; at 50.0 µM)	growth inhibition [6, 7]	growth inhibition [6, 8]	growth inhibition ([6]; at 50.0 µM)
CCOC1=C(NC(C)=O)C(=O)c2ccccc2C1=O	5%	97% (active)	99% (active)	-7%	97% (active)	85.9% (active)	-2%	98% (active)	97.3% (active)	60%	97% (active)	83.3% (active)	8%	97% (active)	94.7% (active)	2%	98% (active)	97.7% (active)
CNC(=O)OC(C)CN1c2ccccc2Sc2ccc(Cl)cc21 (centres undefined)	12%	97% (active)	89.1% (active)	-11%	99% (active)	84.5% (active)	2%	45%	90.9% (active)	19%	98% (active)	86.5% (active)	26%	98% (active)	88.3% (active)	19%	98% (active)	88.2% (active)
CN(C)c1ccc(/C=N/N=C(\C#N)[S][Sn]([Cl])([c]2ccccc2)[c]2ccccc2)cc1	98% (active)	95% (active)	97.5% (active)	98% (active)	96% (active)	97.3% (active)	98% (active)	96% (active)	97.5% (active)	98% (active)	89% (active)	95% (active)	98% (active)	95% (active)	97% (active)	97% (active)	96% (active)	97.2% (active)
Oc1c(Br)cc(Cl)cc1C(c1cc(Cl)cc(Br)c1O)C(Cl)(Cl)Cl	0%	98% (active)	96% (active)	2%	99% (active)	98.2% (active)	3%	99% (active)	97.8% (active)	-5%	98% (active)	97.2% (active)	-1%	98% (active)	97.1% (active)	5%	98% (active)	90.8% (active)
Cc1ccc(S(=O)(=O)N2CCN3C(=O)c4ccccc4C32c2ccc(F)cc2)cc1 (centres undefined)	20%	95% (active)	31.8%	17%	96% (active)	26.3%	88% (active)	99% (active)	63.2%	28%	98% (active)	22.9%	37%	98% (active)	50.7%	30%	96% (active)	29.2%
O=C1NC(=O)N(c2ccc(Cl)c(Cl)c2)C1=O	-1%	8%	71.2% (active)	1%	8%	36.5%	0%	7%	41.5%	-4%	5%	24.8%	-5%	-1%	44.5%	-4%	4%	27.9%
Cc1c(Cl)nc(-c2ccccc2)nc1C(=O)CCl	43%	78% (active)	22.1%	67%	91% (active)	-0.1%	90% (active)	93% (active)	70.5% (active)	22%	66%	9.45%	38%	86% (active)	-34.3%	65%	89% (active)	4.5%
O=c1[nH]c(=S)[nH]c(-c2ccccc2)c1Cc1c(O)ccc2ccccc12	-15%	74% (active)	88.7% (active)	32%	40%	89.6% (active)	-10%	65%	84.3% (active)	-17%	41%	75.2% (active)	-15%	57%	80.8% (active)	-4%	60%	79.7% (active)
O=C(Cn1cnc2ccc([N+](=O)[O-])cc21)N1CCN(c2ccccc2)CC1	-2%	-7%	10.3%	4%	8%	19.6%	-25%	2%	12.1%	7%	-5%	-53.6%	10%	7%	-15.4%	-9%	-22%	0.6%
COc1cc2c(ccc3cc4cccc[n+]4cc32)c(Br)c1OC	0%	44%	76.8% (active)	-6%	73% (active)	42.5%	-7%	39%	73.2% (active)	-8%	13%	20.4%	-5%	46%	10.4%	4%	75% (active)	67.8%
COc1ccc2nc3cc([N+](=O)[O-])ccc3c(NNc3ccc([N+](=O)[O-])cc3)c2c1	2%	2%	58%	2%	-4%	36.9%	3%	-4%	65%	-5%	-15%	30.9%	2%	-5%	55.2%	5%	0%	66.2%
CC(C)CC(CC(C)C)OP(=O)(O)OC(CC(C)C)CC(C)C	7%	76% (active)	80.1% (active)	11%	72% (active)	82.5% (active)	9%	71% (active)	77.2% (active)	13%	78% (active)	85% (active)	9%	78% (active)	70.5% (active)	9%	82% (active)	79.3% (active)
CN(C)c1ccc2c(c1)Cc1cc(NC(=O)/C=C/C(=O)O)ccc1-2	-31%	-21%	-6.7%	-10%	-19%	-2.05%	-13%	12%	-8.55%	-5%	6%	-5.6%	2%	-3%	-10.7%	-2%	7%	-4.7%
NNC(=O)c1c(SCc2ccccc2)nc2c3ccccc3ccn12	40%	93% (active)	51.5%	22%	83% (active)	35%	42%	90% (active)	52.6%	24%	87% (active)	38.8%	33%	69%	39.1%	33%	93% (active)	81.3% (active)
COc1ccccc1/C=C1\S/C(=N/Nc2nc(C)c(C(C)=O)s2)NC1=O	20%	29%	-14.6%	15%	32%	-3.1%	20%	39%	-0.75%	20%	34%	5.4%	17%	43%	-18%	15%	36%	-7.7%
O=C(/C=C/c1cccc(Cl)c1)c1ccccc1	16%	98% (active)	95.7% (active)	-9%	99% (active)	95.5% (active)	7%	99% (active)	98% (active)	5%	52%	12.9%	-30%	98% (active)	95.2% (active)	10%	96% (active)	99.4% (active)
COC(=O)C12CCC(=O)C(C)=C1CCC(OC)(OC)C2 (centres undefined)	-5%	4%	95.2% (active)	-10%	6%	16.9%	7%	17%	66.5%	-2%	-7%	-1%	-2%	-3%	61.8%	10%	11%	82.3% (active)
CC(=O)[O-].CC(=O)[O-].CC(=O)[O-].CC(=O)[O-].Cn1c(=O)c2[nH]cnc2n(C)c1=O.Cn1c(=O)c2[nH]cnc2n(C)c1=O.[Rh+2].[Rh+2]	3%	20%	43.3%	12%	23%	27.6%	12%	13%	-39.7%	9%	9%	-5.35%	11%	19%	-29.4%	48%	62%	23.1%
